{"source": "PubChem BioAssay AID1469", "about": "(National Center for Advancing Translational Sciences (NCATS), 2008)", "note": "The campaign covered roughly 280,000 compounds. About 180 (0.064%) were called active. The list comes from a sample in which actives are over-represented; it also holds similar structures and randomly drawn compounds. Unmarked numbers belong to inactive results. Calls come from the whole dose curve; as a rule, active = well fitted inhibition curve with a large enough effect; inconclusive = small, poorly fitted or top-dose-only effect, or effect the other way; inactive = flat fitted curve, though single readings scatter. Potency is the fitted concentration of half-maximal effect."}
{"molecular_target": "Thyroid hormone receptor beta (Homo sapiens) (UniProt P10828)", "sequence (P10828 whole entry, looked up)": "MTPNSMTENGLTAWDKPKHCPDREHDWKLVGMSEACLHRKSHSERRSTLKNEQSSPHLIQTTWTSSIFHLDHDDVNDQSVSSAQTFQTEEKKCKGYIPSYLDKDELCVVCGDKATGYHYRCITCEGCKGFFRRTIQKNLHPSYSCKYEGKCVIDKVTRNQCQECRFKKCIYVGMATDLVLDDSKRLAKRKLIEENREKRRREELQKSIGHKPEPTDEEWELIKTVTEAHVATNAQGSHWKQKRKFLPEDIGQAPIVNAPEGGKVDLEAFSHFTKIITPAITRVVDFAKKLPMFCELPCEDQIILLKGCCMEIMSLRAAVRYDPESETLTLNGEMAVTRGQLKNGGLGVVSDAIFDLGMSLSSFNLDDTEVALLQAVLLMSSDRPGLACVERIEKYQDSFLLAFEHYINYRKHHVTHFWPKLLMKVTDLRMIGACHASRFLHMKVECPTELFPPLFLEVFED", "experiment": "qHTS for Inhibitors of the Interaction of Thyroid Hormone Receptor and Steroid Receptor Coregulator 2; note: nearly all actives have a fitted effect of over 50% in size;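 for activity change, negative = inhibition: plate controls were bound peptide for no effect and peptide without receptor for full effect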", "conditions": "TRbeta-SRC2 peptide binding, fluorescence polarization, receptor liganded with 1 µM T3; series mostly up to 106 µM; activity change, negative = inhibition: at the top concentration", "excerpt": "NIH Molecular Libraries Probe Production Network [MLPCN]\nNIH Chemical Genomics Center [NCGC]\nAssay Provider: R. Kip Guy, St. Jude Children's Research Hospital\nThyroid receptor (TR) regulates many homeostatic processes including basal metabolism, cardiovascular function, body weight, and lipid trafficking. TR modulators are potential therapeutics for obesity and hyperlipidemias but current thyroid analogs have undesirable side effects, particularly cardiac stimulation. To identify inhibitors that specifically prevent the interaction of TR with the steroid receptor coregulator 2 (SRC2), a fluorescence polarization assay was screened. This assay detects interaction of the ligand-binding domain of human TRb with a Texas Red labeled SRC2 peptide, corresponding to a 20 amino acid region of the nuclear receptor interaction domain (Arnold et al., 2006). Small molecule inhibitors that block the interaction of TR and SRC2 are detected by a decrease in fluorescence polarization.\nArnold, L. A.; Estebanez-Perpina, E.; Togashi, M.; Shelat, A.; Ocasio, C. A.; McReynolds, A. C.; Nguyen, P.; Baxter, J. D.; Fletterick, R. J.; Webb, P.; Guy, R. K. A high-throughput screening method to identify small molecule inhibitors of thyroid hormone receptor coactivator binding. Sci STKE 2006, p 13.\nNCGC Assay Protocol Summary:\nFor screening, 5 uL/well 0.6 uM TRb and 20 nM SRC2 Texas Red in protein buffer (20mM Tris hydrochloride, 100mM NaCl, 10% glycerol, 1mM EDTA, 0.01% NP-40, 1mM DTT, 1uM T3 and 5% DMSO) was dispensed into black solid 1536-well plates (Grenier) using a solenoid-based dispenser. Following transfer of 23 nL compound or DMSO vehicle by a pin tool, the plates were centrifuged 15 s at 1000 RPM and incubated 5 hr at ambient temperature. The plates were read by an Envision (Perkin Elmer) to detect fluorescence polarization of SRC2 Texas Red (555 nm excitation and 632 nm emission). Data were normalized to unbound (all components except TRb) and bound SRC2 Texas Red controls. In this assay, we provide % activity data for each concentration as well as potencies for the active compounds.\nKeywords: NIH Roadmap, MLPCN, MLI, MLSMR, qHTS, NCGC, qHTS, thyroid hormone receptor, steroid receptor coactivator, fluorescence polarization"}
{"smiles": "O=C(c1ccc2c(c1)N(Cc1ccccc1)C(=O)c1ccccc1S2(=O)=O)N1CCC(Cc2ccccc2)CC1", "activity change, negative = inhibition": "-1.29%"}
{"smiles": "Cc1cc(C)cc(NC(=O)CSc2oc(-c3ccccc3)nc2S(=O)(=O)c2ccc(Cl)cc2)c1", "activity change, negative = inhibition": "3.51%"}
{"smiles": "COc1ccc(-c2cc(C(=O)NCc3cc(OC)c(OC)c(OC)c3)[nH]n2)cc1", "activity change, negative = inhibition": "1.65%"}
{"smiles": "CCCn1c(NCc2ccc(N(CC)CC)cc2)nc2ccccc21", "activity change, negative = inhibition": "5.29%"}
{"smiles": "CCc1ccc(NC(=O)c2sc3nc4c(cc3c2N)CN(CC)CC4)cc1", "activity change, negative = inhibition": "4.82%"}
{"smiles": "CCc1ccc(C(=O)CC2(O)C(=O)N(CCc3ccccc3)c3ccc(Br)cc32)cc1", "note": "(stereo not drawn)", "activity change, negative = inhibition": "5.72%"}
{"smiles": "CCOC(=O)c1cnc2c(C)cc(C)cc2c1Nc1ccc(N2CCOCC2)cc1", "activity change, negative = inhibition": "4.22%"}
{"smiles": "Cc1ccc(S(=O)(=O)c2nc(-c3cccs3)oc2N2CCCCC2)cc1", "activity change, negative = inhibition": "-2.62%"}
{"smiles": "Clc1cccc(-n2ncc3c(NCCc4ccccc4)ncnc32)c1", "activity change, negative = inhibition": "10.7%"}
{"smiles": "Cc1cc2c(cc3c(SCc4cccc(Cl)c4)nnc(C)n32)o1", "activity change, negative = inhibition": "7.69%"}
{"smiles": "Cc1ccc(CCNC(=O)c2ccc3c(c2)N(Cc2cc(C)ccc2C)C(=O)c2ccccc2S3=O)cc1", "note": "(stereo not drawn)", "activity change, negative = inhibition": "0.82%"}
{"smiles": "O=C(NC1CC(=O)N(c2ccc(F)cc2)C1)c1ccc(S(=O)(=O)N2CCCC2)cc1", "note": "(stereo not drawn)", "activity change, negative = inhibition": "-0.489%"}
{"smiles": "COc1ccc(C(F)(F)F)cc1NC(=O)c1sc2nc(-c3cccs3)ccc2c1N", "activity change, negative = inhibition": "-2.16%"}
{"smiles": "Cn1c(=O)c2c(-c3ccccc3Br)n(Cc3ccccc3)cc2n(C)c1=O", "activity change, negative = inhibition": "-1.69%"}
{"smiles": "Cc1ccc(C2c3[nH]c4ccccc4c3CCN2C(=O)c2cccc(C)c2)cc1", "note": "(stereo not drawn)", "activity change, negative = inhibition": "7.69%"}
{"smiles": "CCOc1ccc(CNC(=O)c2ccc(CS(=O)c3ccccc3)o2)cc1", "note": "(stereo not drawn)", "activity change, negative = inhibition": "2.05%"}
{"smiles": "CCOCCCNC(=O)c1ccc2nc(CCc3ccccc3)oc2c1", "activity change, negative = inhibition": "4.71%"}
{"smiles": "O=C(CSc1nc2nccnc2c(=O)n1CCc1c[nH]c2ccccc12)Nc1ccccc1F", "activity change, negative = inhibition": "-1.34%"}
{"smiles": "Cc1ccc(-c2nc(SCc3ccc(Br)cc3)n3[nH]c(=O)cc3n2)cc1", "activity change, negative = inhibition": "-0.18%"}
{"smiles": "COc1ccc(Cl)cc1-n1c(CCC(=O)O)ccc1-c1ccc(C)cc1", "activity change, negative = inhibition": "-2.76%"}
{"smiles": "CC1Cc2cc(S(=O)(=O)CCC(=O)NCc3ccc(Cl)cc3)ccc2N1C(=O)C1CC1", "note": "(stereo not drawn)", "activity change, negative = inhibition": "0.303%"}
{"smiles": "CC(C)c1ccc(NC(=O)c2ccc(Cn3nc(N4CCN(c5ccccc5)CC4)ccc3=O)o2)cc1", "activity change, negative = inhibition": "0.615%"}
{"smiles": "Cc1cccc(CC(=O)Nc2cccc(-c3cn4cccnc4n3)c2)c1", "activity change, negative = inhibition": "-4.22%"}
{"smiles": "Cc1ccc(CNC(=O)c2c(O)nc3c(C)cccn3c2=O)cc1", "activity change, negative = inhibition": "-2.5%"}
{"smiles": "COc1cccc(-n2cc(C(=O)NCc3cccc(Cl)c3)c3ccccc3c2=O)c1", "activity change, negative = inhibition": "5.09%"}
{"smiles": "Cc1ccc(O)c(NC(=O)CCS(=O)(=O)c2nc(-c3ccc4c(c3)OCO4)cc(C(F)(F)F)n2)c1", "activity change, negative = inhibition": "0.6%"}
{"smiles": "O=C(Nc1cccc(-c2nc3ccccc3o2)c1)c1cccc(Br)c1", "activity change, negative = inhibition": "5.75%"}
{"smiles": "Cc1ccc(NC(=O)CN2C(=O)C(c3ccc(F)cc3)=NC23CCCCCC3)c(C)c1", "activity change, negative = inhibition": "-0.31%"}
{"smiles": "COc1c(O)c2c(=O)cc(OC)c3c4c(OC)cc(=O)c5c(O)c(OC)c6c(c(c1C[C@@](C)(O)[C@H]6C(C)=O)c23)c54", "Potency": "35.5 µM (active)"}
{"smiles": "COc1ccc(-c2cn3c(n2)sc2cc(C(=O)Nc4ccccc4F)ccc23)cc1", "activity change, negative = inhibition": "0.784%"}
{"smiles": "CC(=O)Nc1ccc2nc(SCCOc3cc(C)cc(C)c3)sc2c1", "activity change, negative = inhibition": "-2.28%"}
{"smiles": "COc1ccc(CCNC(=O)c2ccc(CSCc3ccc(C)cc3)o2)cc1OC", "activity change, negative = inhibition": "-6.17%"}
{"smiles": "COc1ccc(NC(=O)C2CCN(c3ccc(Sc4ccc(C)cc4)nn3)CC2)c(OC)c1", "activity change, negative = inhibition": "-5.8%"}
{"smiles": "CN(C)c1ccc(N/C=C/C(=O)C(F)(F)F)cc1", "Potency": "44.7 µM (active)"}
{"smiles": "CCN(CC)c1cc(NC2CCCCC2)c2c3c(onc13)-c1ccccc1C2=O", "activity change, negative = inhibition": "-2.27%"}
{"smiles": "Oc1ccc(-c2nc3ccc(Cl)cn3c2Nc2ccc3c(c2)OCO3)cc1", "activity change, negative = inhibition": "-5.33%"}
{"smiles": "O=C(/C=C/c1ccccc1[N+](=O)[O-])OC1CCCCC1=O", "note": "(stereo not drawn)", "activity change, negative = inhibition": "0.395%"}
{"smiles": "Cc1ccc(NC2=C(c3ccc(C(F)(F)F)cc3)C(=O)c3ccccc32)cc1F", "activity change, negative = inhibition": "10.8%"}
{"smiles": "COc1ccc(Nc2ncc(C(=O)Nc3cc(C)ccc3OC)c3ccccc23)cc1", "activity change, negative = inhibition": "3.62%"}
{"smiles": "O=C(CCOc1ccccc1)N(Cc1cccnc1)c1nc2ccc(Cl)cc2s1", "activity change, negative = inhibition": "-8.93%"}
{"smiles": "COc1cccc(N2CCN(S(=O)(=O)c3cc(Br)cc4c3N(C(=O)C3CC3)CC4)CC2)c1", "activity change, negative = inhibition": "-4.31%"}
{"smiles": "COc1ccc2c(c1)c(N1CCCC1=O)c(C(=O)Nc1ccc(OC)c(Cl)c1)n2C", "activity change, negative = inhibition": "3.35%"}
{"smiles": "CC(=O)N(CCN(C(C)=O)C(C)=O)C(C)=O", "activity change, negative = inhibition": "3.99% [at 201 µM]"}
{"smiles": "COc1ccc(-c2noc(CSc3nc(C)cc(=O)[nH]3)n2)cc1OC", "activity change, negative = inhibition": "-6.31%"}
{"smiles": "CCOc1cccc2c1N[C@@H](c1ccc(C(=O)O)cc1)[C@H]1CC=C[C@@H]21", "activity change, negative = inhibition": "14.7%"}
{"smiles": "CCc1cccc(C)c1Nc1c(-c2ccc(N(C)C)cc2)nc2ncccn12", "activity change, negative = inhibition": "7.62%"}
{"smiles": "COc1ccc(-c2cccc(NS(=O)(=O)c3cc(C)c(OC)c(C)c3C)c2)nn1", "activity change, negative = inhibition": "-3.96%"}
{"smiles": "COc1ccc(-c2cn3nc(N4CCC(C(=O)Nc5cccc(C)c5C)CC4)sc3n2)cc1", "activity change, negative = inhibition": "2.88%"}
